# High-throughput results from PubChem BioAssay.
# AGP1 TOR yeast: modulators of AGP1-GFP expression in yeast TOR pathway, primary screen, cell-based, multiplex flow cytometry, S. cerevisiae, MLPCN library; 320,000 tested, 0.02% active; AID 2066, 2009; GFP response vs DMSO, % at 10 µM; 3 h; GFP as percent of DMSO wells;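 active = GFP response relative to DMSO above a set limit, near screen average plus 3 SD, cut at about 150% in these data; inconclusive = fewer than 70 cells counted for the yeast strain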;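 also: median GFP channel fluorescence of the gated AGP1 strain per well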
# LAP4 TOR yeast: modulators of LAP4-GFP expression in yeast, primary screen, S. cerevisiae, multiplex flow cytometry, MLPCN library. 3 h; median GFP as percent of DMSO wells. GFP response vs DMSO, % at 10 µM. 320,000 tested, 0.34% active. AID 2023, 2009;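 active = GFP response vs DMSO above a set limit, about the screen mean plus 3 SD, cut at about 150% in these data; inconclusive = under 70 cell events counted for the yeast strain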
# RPL19A TOR yeast: RPL19A-GFP expression modulators in yeast, primary screen, cell-based, S. cerevisiae, multiplex flow cytometry, MLPCN; S. cerevisiae RPL19A-GFP strain, 3 h; hits give low values; percent response vs DMSO, % at 10 µM; 330,000 tested, 0.3% active; AID 2025, 2009;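 active = percent response vs DMSO below 50%; inconclusive = fewer than 70 events counted for the yeast strain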;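 also: median channel GFP fluorescence of the barcoded RPL19A-GFP strain; lower means less RPL19A-GFP as with rapamycin TOR inhibition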
# Efflux pump inh: inhibitors of Candida efflux pumps in yeast, primary screen, S. cerevisiae, Nile Red, multiplex | S. cerevisiae Candida pump triplex | inhibition, % at 10 µM | 330,000 tested, 0.44% active | AID 485275, 2010;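 active = plate passing quality check with inhibition over a set limit, or well fluorescence over plate mean plus 4 SD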;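 also: Nile Red retained in pooled yeast measured as flow cytometry median fluorescence; higher means more Nile Red kept so more efflux inhibition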
# MEP2 TOR yeast: modulators of MEP2-GFP levels in yeast, primary screen, S. cerevisiae, multiplex flow cytometry, MLPCN library. S. cerevisiae MEP2-GFP strain, 3 h; 100% = DMSO control level. GFP response vs DMSO, % at 10 µM. 330,000 tested, 0.51% active. AID 2016, 2009;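 active = GFP response versus DMSO above a set limit, roughly screen mean plus 3 SD, cut at about 180% in these data; inconclusive = fewer than 70 cells counted for a yeast strain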;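 also: median GFP fluorescence of the barcode-gated MEP2-GFP cells per well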
# CIT2 TOR yeast: modulators of CIT2-GFP expression in yeast, primary screen, S. cerevisiae, GFP fusion, multiplex flow cytometry, MLPCN library; S. cerevisiae CIT2-GFP strain, 3 h; 100 means same as DMSO wells; 320,000 tested, 0.065% active; AID 2029, 2009; GFP response vs DMSO, % at 10 µM;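 active = GFP response relative to DMSO above a set limit, near the screen mean plus 3 SD, cut at about 150% in these data; inconclusive = Fewer than 70 cells measured for a yeast strain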;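 also: ratio of well median GFP fluorescence to mean of DMSO wells on the plate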
# A number is an active result; n = inactive; u = inconclusive; x = no result given; [ ] = another dose, or the depositor's remark. In the library only some 1.3% were active in any assay of this set; here they are far more common.
SMILES,AGP1 TOR yeast,LAP4 TOR yeast,RPL19A TOR yeast,Efflux pump inh,MEP2 TOR yeast,CIT2 TOR yeast
CC1(C(=O)N/N=C/c2ccccc2)CC1(Cl)Cl (stereo not given),n,n,n,n,n,n
Cc1nnc(OCc2nc3ccccc3n2C)c2ccccc12,n,n,n,n,217.3,n
Cc1cccc(NC(=O)c2cc3c(=O)n4ccccc4nc3n(CC(C)C)c2=N)c1,n,n,n,n,n,n
CCc1cc(/C(Cc2csc(C)n2)=N/O)c(O)cc1O,x,n,44[may fluoresce violet],n,209[may fluoresce violet],u
NC1=NC(c2cccc(Cl)c2)N(CCc2ccc(F)cc2)C(N)=N1 (stereo not given),n,n,n,n,n,n
Cc1ccccc1N1CCN(C2CCCN(C(=O)c3cnsn3)C2)CC1 (stereo not given),n,n,n,n,n,n
COc1cc(NC(=O)c2c(-c3ccccc3Cl)noc2C)c2ncccc2c1,u,n,18[may fluoresce violet],n,n,u
CCn1c(CCC(=O)Nc2nc3c(s2)CCCC3)nc2cc(S(=O)(=O)N(C)C)ccc21,u,n,37[may fluoresce violet],n,250[may fluoresce violet],u
O=C(CSc1nncc2ccccc12)N1CCCCC1,n,n,n,n,n,n
CC(=O)NCCC1CCN(c2nc3nonc3nc2N(C)Cc2ccccc2)CC1,n,n,n,n,n,n
COc1ccc(NC(=S)NCCCN2CCOCC2)cc1,n,n,n,n,n,n
COc1ccc(NC(=O)Cc2ccsc2)c(OC)c1,u,n,46.4[may fluoresce violet],n,342.7[may fluoresce violet],u
Cc1ccc(/C=C/C(=O)N2CC(C)CC(C)C2)o1 (stereo not given),n,n,x,n,275.2,n
COc1ccccc1CC(=O)NNC(=O)CN(C)S(=O)(=O)c1ccc(Cl)cc1,n,n,n,n,n,n
O=c1cc(-c2c(F)c(F)c(F)c(F)c2F)oc2c(F)c(F)c(F)c(F)c12,n,177,n,n,n,n
CN1CCNC(=O)C1CC(=O)NCCc1ccccc1F (stereo not given),x,n,n,n,n,n
COc1ccc(NS(=O)(=O)c2cc(C)ccc2C)cc1,x,n,n,n,n,n
Cc1ccc(SC(=O)c2c(C)noc2-c2cc(C)on2)cc1,n,155,n,n,n,n
COc1ccccc1NC(=O)COC(=O)c1ccc([N+](=O)[O-])s1,n,n,21[may fluoresce violet],n,n,u
O=C(c1ccc(N2CCCCC2)c([N+](=O)[O-])c1)N1CCOCC1,n,n,n,n,n,n
COc1cccc(/C=C2\CCCCC2=O)c1,u,n,43[may fluoresce violet],n,426[may fluoresce violet],u
Cc1cc(F)c(F)c(C(=O)N2C(C)CCCC2C)c1Cl (stereo not given),n,n,n,n,n,n
Cn1nc(C(C)(C)C)c([N+](=O)[O-])c1C(=O)N1CCOCC1,u,n,48.4[may fluoresce violet],n,231.3[may fluoresce violet],u
S=C1NC[C@H](CC2CCCCC2)N1CC1CCCCC1,n,n,n,n,n,n
O=C(CCC(=O)N/N=C/c1cc(Cl)cc(Cl)c1O)NCc1ccccc1,n,n,n,n,363.9[may fluoresce violet],u
COc1ccc(NC(=O)CSc2nc(=O)n(CCN3CCOCC3)c3c2CCCC3)c(OC)c1,n,n,n,n,n,n
COC(=O)C1=C(C(=O)OC)[C@@H]2N(C)c3ccccc3[C@@]23C[C@@H](C(=O)OC)N(C(=O)COCc2ccccc2)C3=N1,n,n,n,n,n,n
